Drawing on PubChem BioAssay, this text covers composite z-score and z-score for 14 molecules.

The subject of test [1] is PRMT1 (protein arginine N-methyltransferase 1). As to the kind of experiment: PRMT1 binders on small-molecule microarrays, primary screen, biochemical, small-molecule microarray, 635 nm fluorescence (AID 1088).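 Further: binding of Prmt1 protein to compounds spotted on small-molecule microarray slides.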 Conditions: small-molecule microarray binding, higher = more signal.
A short description of test [2]: yeast growth modulation, basal conditions, primary screen, YJM789 clinical isolate, OD600, 24 h (AID 1089).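 Further: growth of clinical yeast isolate S. cerevisiae YJM 789 seeded 1000 cells per well; test concentration not given here.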 Conditions: S. cerevisiae YJM789 growth, higher = more signal, called active from +8 up or from −8 down.
Test [3] in a line: fission yeast growth modulation, primary screen, strain 972, OD600, 24 h, no modulator (AID 1090).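 Further: basal condition with compound alone and no growth modifier present; test concentration not given here.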 Conditions: S. pombe 972 growth, higher = more signal, called active from +8 up or from −8 down.
Test [4] in a line: S. cerevisiae growth modulation with rapamycin, primary screen, strain BY4716, OD600, 96 h (AID 1091). Further: test concentration not given here. Conditions: higher = more signal, called active from +8 up or from −8 down.
Test [5] addresses Torsin-1A-interacting protein 2 (Homo sapiens) (UniProt Q8NFQ8). As to the kind of experiment: LULL1 binders on small-molecule microarray, primary screen, cell lysate, human LULL1 lysate, 635/667 nm fluorescence (AID 1092).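 Further: probe is lysate of COS7 cells overexpressing human LULL1; score merges per-feature 667 nm fluorescence with signal-to-noise.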 Conditions: hLULL1 lysate binding, 635 nm fluorescence, higher = more signal.
The nature of test [6]: E. coli growth modulation, two-sided OD650, primary screen, E. coli filamentation project, strain DRC41, 24 h (AID 1093).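 Further: MC1000 strain lacking acrAB efflux and sulA so SOS filamentation is blocked; test concentration not given here.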 The settings on record: OD650, 24 h, higher = more signal, called active from +8 up or from −8 down.
The nature of test [7]: small-molecule microarray binders of probe aLefty2, primary screen, biochemical, biotinylated probe, 635/667 nm fluorescence (AID 1094).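 Further: score merges spot fluorescence near 667 nm with spot signal-to-noise ratio.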 The settings on record: higher = more signal.
For test [8], the system named is Noggin (protein binding on small-molecule microarray). As to the kind of experiment: Noggin binders on small-molecule microarray, primary screen, biochemical, 635/667 nm fluorescence (AID 1095).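 Further: score merges 667 nm feature fluorescence with signal to noise over triplicate slides.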 Conditions: 635 nm fluorescence, higher = more signal.
Test [9] deals with Neurogenic locus notch homolog protein 3 (Homo sapiens) (UniProt Q9UM47). As to the kind of experiment: NOTCH3 binders on small-molecule microarray, primary screen, biochemical, 635/667 nm fluorescence (AID 1096). Conditions: NOTCH3 binding, 635 nm fluorescence, higher = more signal.
Sequence of Neurogenic locus notch homolog protein 3 (Homo sapiens) (Q9UM47 whole entry, looked up): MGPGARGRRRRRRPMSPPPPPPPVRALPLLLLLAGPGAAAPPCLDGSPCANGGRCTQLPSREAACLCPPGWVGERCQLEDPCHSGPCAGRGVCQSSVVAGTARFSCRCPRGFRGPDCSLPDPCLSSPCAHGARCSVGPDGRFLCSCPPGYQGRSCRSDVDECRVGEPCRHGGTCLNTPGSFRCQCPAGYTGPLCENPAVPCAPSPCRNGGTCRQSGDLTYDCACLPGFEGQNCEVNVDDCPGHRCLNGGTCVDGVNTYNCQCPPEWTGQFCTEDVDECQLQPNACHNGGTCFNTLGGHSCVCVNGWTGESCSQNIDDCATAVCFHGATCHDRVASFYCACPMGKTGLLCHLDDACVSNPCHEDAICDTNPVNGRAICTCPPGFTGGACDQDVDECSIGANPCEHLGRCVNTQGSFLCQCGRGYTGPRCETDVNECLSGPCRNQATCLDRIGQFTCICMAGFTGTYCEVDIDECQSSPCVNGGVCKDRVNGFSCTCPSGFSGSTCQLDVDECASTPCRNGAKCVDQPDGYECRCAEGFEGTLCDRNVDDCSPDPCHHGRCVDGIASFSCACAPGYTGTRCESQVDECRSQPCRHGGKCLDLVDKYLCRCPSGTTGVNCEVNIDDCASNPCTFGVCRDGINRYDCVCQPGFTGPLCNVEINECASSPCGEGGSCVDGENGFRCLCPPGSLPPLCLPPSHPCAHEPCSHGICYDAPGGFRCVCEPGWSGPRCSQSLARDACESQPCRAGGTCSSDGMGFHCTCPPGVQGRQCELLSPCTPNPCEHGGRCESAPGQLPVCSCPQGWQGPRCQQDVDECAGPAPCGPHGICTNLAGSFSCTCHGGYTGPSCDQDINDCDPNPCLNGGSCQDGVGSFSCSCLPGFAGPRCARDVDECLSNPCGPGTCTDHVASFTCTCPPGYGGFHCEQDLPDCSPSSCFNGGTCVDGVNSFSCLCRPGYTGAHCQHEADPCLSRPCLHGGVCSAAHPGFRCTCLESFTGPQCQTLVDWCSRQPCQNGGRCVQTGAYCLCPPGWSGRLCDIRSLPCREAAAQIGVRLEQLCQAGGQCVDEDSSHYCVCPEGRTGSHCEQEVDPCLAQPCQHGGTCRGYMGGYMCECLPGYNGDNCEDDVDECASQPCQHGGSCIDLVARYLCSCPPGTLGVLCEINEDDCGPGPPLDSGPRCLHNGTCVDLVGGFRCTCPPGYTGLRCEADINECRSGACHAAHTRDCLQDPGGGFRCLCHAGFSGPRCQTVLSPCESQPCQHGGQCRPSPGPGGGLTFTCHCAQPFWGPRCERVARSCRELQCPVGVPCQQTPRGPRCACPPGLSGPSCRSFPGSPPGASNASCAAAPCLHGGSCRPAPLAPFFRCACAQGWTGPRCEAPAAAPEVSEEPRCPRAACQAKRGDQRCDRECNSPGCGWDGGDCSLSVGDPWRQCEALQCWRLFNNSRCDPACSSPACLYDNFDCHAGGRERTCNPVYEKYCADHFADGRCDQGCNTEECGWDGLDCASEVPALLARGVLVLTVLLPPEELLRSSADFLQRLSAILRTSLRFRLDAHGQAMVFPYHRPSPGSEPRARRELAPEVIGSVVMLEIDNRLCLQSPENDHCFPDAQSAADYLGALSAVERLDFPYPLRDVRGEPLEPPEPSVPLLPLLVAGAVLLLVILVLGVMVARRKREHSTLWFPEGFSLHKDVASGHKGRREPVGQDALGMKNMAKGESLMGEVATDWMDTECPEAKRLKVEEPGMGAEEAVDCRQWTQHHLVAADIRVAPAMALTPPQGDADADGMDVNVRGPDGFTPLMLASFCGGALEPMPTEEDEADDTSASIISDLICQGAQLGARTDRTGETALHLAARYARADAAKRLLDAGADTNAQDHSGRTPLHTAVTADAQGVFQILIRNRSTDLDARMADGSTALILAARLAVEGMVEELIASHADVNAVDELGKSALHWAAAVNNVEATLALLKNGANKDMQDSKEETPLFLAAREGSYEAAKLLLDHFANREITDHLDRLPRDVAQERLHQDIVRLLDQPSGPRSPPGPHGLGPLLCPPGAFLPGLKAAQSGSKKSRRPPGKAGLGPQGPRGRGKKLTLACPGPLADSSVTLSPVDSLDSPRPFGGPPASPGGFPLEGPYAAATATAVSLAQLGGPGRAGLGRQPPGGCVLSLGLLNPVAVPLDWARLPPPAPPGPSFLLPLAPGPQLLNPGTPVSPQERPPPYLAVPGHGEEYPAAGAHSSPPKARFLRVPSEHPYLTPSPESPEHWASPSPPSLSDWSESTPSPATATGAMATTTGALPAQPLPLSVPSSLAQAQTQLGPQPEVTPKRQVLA
Test [10] can be described thus: small-molecule microarray binders of probe aEGFR, primary screen, biochemical, biotinylated probe, 635/667 nm fluorescence (AID 1097).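 Further: probe is a biotinylated anti-EGFR antibody binding compounds printed on slides; score combines fluorescence near 667 nm and signal to noise of each spot.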 Conditions: higher = more signal.

Structures are written as SMILES. Activity calls are given as the source filed them.

Sequence of Torsin-1A-interacting protein 2 (Homo sapiens) (Q8NFQ8 whole entry, looked up): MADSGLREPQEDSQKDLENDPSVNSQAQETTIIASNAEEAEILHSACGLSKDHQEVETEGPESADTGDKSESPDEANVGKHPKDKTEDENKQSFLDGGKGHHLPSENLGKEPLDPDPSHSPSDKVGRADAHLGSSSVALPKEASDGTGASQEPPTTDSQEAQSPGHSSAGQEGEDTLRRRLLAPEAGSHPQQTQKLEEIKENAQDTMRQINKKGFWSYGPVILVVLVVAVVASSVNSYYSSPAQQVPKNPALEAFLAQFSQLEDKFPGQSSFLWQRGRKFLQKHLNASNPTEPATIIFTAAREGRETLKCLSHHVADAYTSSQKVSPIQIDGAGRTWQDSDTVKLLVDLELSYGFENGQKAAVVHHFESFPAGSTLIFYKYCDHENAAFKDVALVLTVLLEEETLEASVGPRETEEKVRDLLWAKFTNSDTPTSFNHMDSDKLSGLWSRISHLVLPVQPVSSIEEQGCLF

As to `CCOc1cc(C(O)C2C=CC3C(=O)N(c4ccccc4)C(=O)C3N2Nc2ccc(C(C)C)cc2)ccc1O` (stereo not given), the composite z-score in test [1] was 1.55; in test [5] it was 3.42; in test [7], 0.0261; in test [8], 0.107; in [9], 1.1; in [10] it was -0.0581. Moreover, the z-score in [2] was 0.471 (inactive); in test [3] it was -1.28 (inactive); in test [4], 0.597 (inactive); in test [6] it was -1.14 (inactive).

With `O=C1C2C=CC(C(O)c3c(F)cccc3Cl)N(Nc3ccccc3F)C2C(=O)N1c1ccccc1` (stereo not given), the composite z-score came to 0.0998 in test [1]; 2.98 in test [5]; 0.17 in test [7]; 0.0424 in [8]; 1.05 in test [9]; 0.196 in [10]. The z-score in test [2] is 0.232 (inactive); in test [3] it was 1.03 (inactive); in test [4], 0.722 (inactive); in [6], -0.744 (inactive).

Consider `CCCC=C(CCC)[C@@H](NS(=O)(=O)c1ccc(Cl)cc1)c1ccc(C(=O)OC)cc1`, for which the composite z-score in [1] is 0.687; in test [5] it was 0.735; in test [7] it was 0.0007; in test [8], -0.392; in test [9], -1.6; in test [10], 0.0219. Further, the z-score in test [2] was -0.288 (inactive); in test [3], 0.745 (inactive); in test [4], -0.825 (inactive); in test [6], 0.0177 (inactive).

Turning to `[N-]=[N+]=Nc1ccccc1C[C@@]1(C(=O)N2CCCCC2)N=C(c2ccc(OCCCO)cc2)O[C@@H]1c1ccccc1`, the composite z-score was 1.14 in test [1]; 2.97 in test [5]; 0.101 in test [7]; 0.0588 in [8]; 1.04 in [9]; -0.0382 in test [10]. Moreover, the z-score in [2] was -1.96 (inactive); in test [3], -2.65 (inactive); in test [4] it was 0.737 (inactive); in test [6], 2.76 (inactive).

Regarding `CN(C)C(=O)[C@]1(Cc2ccccc2)N=C(c2ccc(OCCCO)cc2)O[C@@H]1c1ccccc1N=[N+]=[N-]`, the composite z-score in [1] stood at 1.56; in [5] it was 2.84; in [7], 0.141; in test [8] it was 1.35; in test [9], 1.12; in test [10] it was 0.438. The z-score in test [2] was -0.305 (inactive); in test [3], -0.655 (inactive); in test [4], 1.06 (inactive); in [6], 0.841 (inactive).

Turning to `COC(=O)c1c2oc(c1C(=O)OC)C(=O)NC1(CCCCC1)c1cn(nn1)C[C@H](Cc1ccccc1)NC(=O)N[C@H](CO)CC2`, the composite z-score in [1] was 1.27; in test [5], 2.86; in test [7], -0.186; in test [8], 0.322; in test [9], 0.705; in [10], -0.171. Besides, the z-score in test [2] is 0.517 (inactive); in [3], 0.718 (inactive); in test [4], -0.466 (inactive); in [6] it was 1.52 (inactive).

With `NC(=O)NCC#Cc1ccc2c(c1)[C@]1(C(=O)N2)[C@H](C(=O)O)[C@H]2C(=O)O[C@H](c3ccccc3)[C@H](c3ccccc3)N2[C@@H]1c1ccc(O)cc1`, the composite z-score stood at 0.167 in test [1]; 0.68 in test [5]; 0.883 in test [7]; 0.758 in test [8]; 0.767 in test [9]; 0.0156 in test [10]. In addition, the z-score in test [2] is 0.0288 (inactive); in test [3], -0.856 (inactive); in test [4] it was -0.483 (inactive); in test [6] it was -1.16 (inactive).

Consider `COC(=O)[C@]1(Cc2ccccc2)N=C(c2ccc(OCCCO)cc2)O[C@@H]1c1ccccc1N=[N+]=[N-]`, for which the composite z-score in [1] is 1.52; in test [5] it was 1.82; in [7] it was -0.0389; in [8], 1.15; in test [9], 0.58; in test [10], -0.0987. Also, the z-score in [2] was -0.701 (inactive); in test [3], -1.01 (inactive); in test [4] it was 24.6 (active); in [6] it was -0.604 (inactive).

As to `COc1ccc([C@H]2C[C@H]3C(Br)=C[C@@]2(CO)C(=O)[C@]32CO2)cc1`, the composite z-score was -0.855 in test [1]; -0.274 in test [5]; 0.0395 in test [7]; -0.472 in [8]; -0.534 in test [9]; -0.0799 in test [10]. For the same molecule, the z-score is -0.658 (inactive) in test [2], -3.35 (inactive) in test [3], 0.241 (inactive) in test [4] and -0.687 (inactive) in test [6].

In the case of `O=C1C2C=CC(C(O)c3cc(C(F)(F)F)cc(C(F)(F)F)c3)N(Nc3ccccc3)C2C(=O)N1c1ccccc1` (stereo not given), the composite z-score in [1] is 1.29; in [5], 3.23; in [7], -0.0156; in [8] it was -0.105; in test [9] it was 0.581; in test [10], -0.0536. Also, the z-score in test [2] was 1 (inactive); in test [3], -0.158 (inactive); in test [4] it was 3.15 (inactive); in [6], -0.747 (inactive).

On to `COc1ccc(-c2cc3c(c(Cc4ccccc4)n2)[Si](C(C)C)(C(C)C)OC3)cn1`, for which the composite z-score in test [1] is -0.738; in test [5], -0.655; in [7], -0.115; in test [8], -0.154; in test [9] it was -0.459; in test [10], -0.16. The z-score in [2] is 1.64 (inactive); in test [3] it was -0.27 (inactive); in test [4], 1.41 (inactive); in test [6] it was -1.41 (inactive).

Consider `O=C1OCCC=C[C@H]2OC34C=CCN(Cn5nnc6ccccc65)C(=O)[C@H]3N(CCO)C(=O)[C@@H]4C12` (stereo not given in full), for which the composite z-score in [1] is -0.312; in [5], -0.316; in [7] it was -0.135; in [8], -1.26; in test [9], -0.491; in test [10], -0.345. Besides, the z-score was -0.352 (inactive) in test [2], 0.785 (inactive) in [3], -0.422 (inactive) in test [4] and 2.26 (inactive) in test [6].

For the molecule `CCOC(=O)C1=CC[C@H]2C(=O)N(c3ccccc3)C(=O)[C@@H]12`, the composite z-score was 1.48 in test [1]; 3.4 in test [5]; 0.157 in test [7]; 0.436 in test [8]; 1.07 in [9]; 0.08 in test [10]. For the same molecule, the z-score in test [2] was 0.296 (inactive); in [3], -0.0087 (inactive); in [4], -0.487 (inactive); in test [6], -0.981 (inactive).

As for `C=CC[C@@]1(C(=O)N2CCCCC2)N=C(c2ccc(OCCCO)cc2)O[C@@H]1c1ccccc1CN=[N+]=[N-]`, the composite z-score is 1.55 in [1]; 3.67 in test [5]; 0.178 in [7]; 0.648 in [8]; 1.08 in test [9]; 0.0528 in [10]. For the same molecule, the z-score in test [2] is -1.87 (inactive); in test [3] it was 0.0315 (inactive); in test [4] it was 0.819 (inactive); in test [6] it was 0.912 (inactive).
